Assay outcomes: PubChem, several laboratories
aSyn UTR inh: 5' untranslated region of α-synuclein, MLPCN primary screen. alpha-synuclein 5'UTR reporter, inhibitor activity. inhibition, % (tested at 7.5 µM). 300,000 tested, 0.82% active. AID 1813; in the data active = inhibition above about 60%; inconclusive = no clear call, values can overlap the other calls;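 also: H4 neuroglioblastoma cells stably carrying SNCA 5'UTR luciferase fusion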
Beta cell apopt: beta cell apoptosis inhibition; INS-1E cytokine-induced death, ATP luminescence, 48 h; percent of positive-control rescue, neutral wells zero; AID 435005; 300,000 tested, 0.8% active; protection from apoptosis, % (no concentration beside the values);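 active = Every replicate reaches about 75%, or at least half do and their mean reaches it too, limit read from the data; inconclusive = At least half of replicates reach the limit but their mean does not; inactive = Under half of replicates reach the limit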;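 also: higher means more ATP so stronger rescue from cytokine killing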
Mdm2-MdmX inh: human Mdm2/MdmX binding inhibition; O15151+Q00987; AID 485346; inhibition, % at 8 µM; 330,000 tested, 3% active; SaOS-2 split-luciferase Mdm2/MdmX complementation, luminescence;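 active = inhibition of at least 50% at 8 µM in the primary screen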
Target sequence (O15151 whole entry, looked up): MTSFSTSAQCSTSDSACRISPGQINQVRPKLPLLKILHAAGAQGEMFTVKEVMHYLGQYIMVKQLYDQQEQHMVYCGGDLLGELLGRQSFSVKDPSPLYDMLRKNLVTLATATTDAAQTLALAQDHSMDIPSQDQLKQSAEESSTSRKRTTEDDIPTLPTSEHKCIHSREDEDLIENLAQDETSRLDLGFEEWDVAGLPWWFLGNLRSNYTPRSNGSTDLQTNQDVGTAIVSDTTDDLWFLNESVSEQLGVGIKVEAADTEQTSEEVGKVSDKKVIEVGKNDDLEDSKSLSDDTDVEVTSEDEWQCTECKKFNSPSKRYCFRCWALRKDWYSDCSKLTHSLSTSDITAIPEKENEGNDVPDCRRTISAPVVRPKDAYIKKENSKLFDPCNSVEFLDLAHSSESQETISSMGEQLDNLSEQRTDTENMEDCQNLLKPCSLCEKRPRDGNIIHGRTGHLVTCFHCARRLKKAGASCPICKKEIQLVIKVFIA
Target sequence (Q00987 whole entry, looked up): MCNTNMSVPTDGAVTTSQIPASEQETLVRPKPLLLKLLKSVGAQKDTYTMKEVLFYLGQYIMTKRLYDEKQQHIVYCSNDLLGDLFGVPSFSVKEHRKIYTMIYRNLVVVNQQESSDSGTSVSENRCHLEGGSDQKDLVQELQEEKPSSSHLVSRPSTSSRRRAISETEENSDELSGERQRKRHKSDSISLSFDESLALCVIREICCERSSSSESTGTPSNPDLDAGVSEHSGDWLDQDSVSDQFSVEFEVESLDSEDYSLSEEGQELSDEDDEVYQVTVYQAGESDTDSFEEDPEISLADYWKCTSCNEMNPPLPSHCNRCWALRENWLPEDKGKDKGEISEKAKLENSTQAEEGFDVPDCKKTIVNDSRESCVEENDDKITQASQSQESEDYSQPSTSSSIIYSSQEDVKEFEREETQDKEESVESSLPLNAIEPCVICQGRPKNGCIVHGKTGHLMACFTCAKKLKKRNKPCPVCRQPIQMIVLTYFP
A1 inh: inhibitors of the anti-apoptotic protein A1, read as caspase activation. MEF A1-2A-BIM cells, Caspase-Glo 3/7 luminescence, 3 h; percent of clofoctol response, vehicle zero. 330,000 tested, 0.066% active. caspase activation, % (no concentration beside the values). AID 2462;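 active = over half of replicate activation scores above 10%, or exactly half above 10 with the replicate mean above 10; inconclusive = replicate mean below 10 yet half the replicates above 10; inactive = over half of replicates below 10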
CSC inhib: blocks cancer stem cells | cancer stem cell-like cells viability, luminescence | inhibition, % at 7.5 µM | 300,000 tested, 1.1% active | AID 2717; in the data active = inhibition above about 75%; inconclusive = no clear call, values can overlap the other calls; tested in HMLE shEcad cells
Mdm2 MdmX conf: human Mdm2/MdmX binding inhibition, confirmed | shares compounds with Mdm2-MdmX inh | inhibition, % at 8 µM | 10,000 tested, 55% active | luminescent assay; in the data active = inhibition above about 40%
Full FLuc ctr: inhibits full-length luciferase, flagging false Mdm2/MdmX hits; shares compounds with Mdm2-MdmX inh; SaOS-2 full-length luciferase counterscreen, luminescence; inhibition, % at 8 µM; 6,200 tested, 77% active;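 active = mean inhibition at 8 µM reaching about 37%, which flags the compound as non-specific, limit read from the data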;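 also: p53-null SaOS-2 cells with luciferase driven by a doxycycline-inducible promoter; compound on cells about two nights before reading with doxycycline added after day one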
Of the large screens only hits and unclear results are named; the others gave an inactive call (follow-up assays come after a bar, where shown). This is a sample that favours compounds with a hit; in the whole collection about 4.1% have one here.

CCc1ccc(OCC(O)CN2CCC(CN3C(=O)c4cccc5cccc(c45)C3=O)CC2)cc1 (centres undefined)	Mdm2-MdmX inh 76.6 | Mdm2 MdmX conf inactive | Full FLuc ctr 60.6
COc1cccc(N2CCN(C(=O)c3ccc4ccccc4c3)CC2)c1	none (no result: aSyn UTR inh, Beta cell apopt, A1 inh, CSC inhib)
CCC(/C=C1\Sc2ccc(OC)cc2N1CCO)=C\c1sc2ccc(OC)cc2[n+]1CCO	Mdm2-MdmX inh 72.4 (no result: aSyn UTR inh) | Mdm2 MdmX conf inactive
Cc1ccc2c(c1)N(C(=O)CCC(=O)NCc1cccnc1)CC(C)O2 (centres undefined)	none
CNc1cc(C)nc(-n2nc(C)cc2C)n1	none
CCC(=O)/C=C1/Sc2ccc(OC)cc2N1CCO	none
COc1ccc(C(C(=O)NC2CCCCC2)N(C(=O)CCl)c2ccc(OC)cc2)cc1 (centres undefined)	Mdm2-MdmX inh 100 | Mdm2 MdmX conf 100 | Full FLuc ctr 50
COc1ccccc1Cn1c(=S)[nH]c2ccc(F)cc2c1=O	none (no result: Beta cell apopt, CSC inhib)
Fc1ccccc1-c1cc2ccccc2cn1	none (no result: aSyn UTR inh)
CC1=CC(C)(C)n2c(O)c(C3=NC(=S)NC3=O)c3cc(OC(=O)c4cccc5ccccc45)cc1c32	Mdm2-MdmX inh 77.1 | Mdm2 MdmX conf inactive
CS(=O)(=O)c1nc(-c2ccccc2)cc(-c2ccccc2)c1C#N	Mdm2-MdmX inh 100.4 | Mdm2 MdmX conf inactive
Cc1ccc(-c2cc(-c3ccccc3)c(C#N)c(Br)n2)cc1	Mdm2-MdmX inh 72.1 | Mdm2 MdmX conf inactive
O=C(/C=C/c1ccc(Cl)cc1)c1ccc([N+](=O)[O-])o1	Beta cell apopt 115, Mdm2-MdmX inh 98, A1 inh 9.9, CSC inhib inconclusive | Mdm2 MdmX conf 100 | Full FLuc ctr inactive
Cc1ccc(C)c(OCCC(=O)N2CCN(S(=O)(=O)c3ccc([N+](=O)[O-])cc3)CC2)c1	none (no result: aSyn UTR inh, CSC inhib)
CC1CC1C(=O)OCC(=O)NNC(=O)c1ccc([N+](=O)[O-])cc1 (centres undefined)	none (no result: aSyn UTR inh, CSC inhib)
Cc1cc(-n2c(C)cc(C(=O)CSc3nnnn3-c3ccccc3)c2C)no1	none
COc1ccc(/C=C2/SC(=S)N(CCCC(=O)Nc3ccc(O)cc3)C2=O)cc1OC	Mdm2-MdmX inh 90 | Mdm2 MdmX conf 48 | Full FLuc ctr inactive
CCOC(=O)Cn1c(S(=O)(=O)Cc2ccccc2Cl)nc(-c2ccccc2)c1-c1ccccc1	aSyn UTR inh inconclusive
CN(C)CCNC(=O)c1cc2c(s1)-c1ccc(Cl)cc1SC2	aSyn UTR inh 100, Mdm2-MdmX inh 100, CSC inhib 102 | Mdm2 MdmX conf 87 | Full FLuc ctr 57
Cc1cccn2c(=O)c3cc(C(=O)NC4CCCCC4)c(=N)n(Cc4ccccc4)c3nc12	Mdm2-MdmX inh 93.5 | Mdm2 MdmX conf inactive
c1ccc(-c2noc(C3CCC3)n2)nc1	none
CN(CC(=O)Nc1ccccc1Cl)C(=O)COC(=O)C1CCN(c2ccc(C(F)(F)F)cn2)CC1	none
Cc1cccc(C(=O)NC(C(=O)Nc2nc(-c3ccccn3)cs2)C(C)C)c1 (centres undefined)	aSyn UTR inh 81, Mdm2-MdmX inh 74 | Mdm2 MdmX conf 57 | Full FLuc ctr inactive
CC1(C)Cc2c(ccc3ccccc23)C(c2cc3ccccc3oc2=O)=N1	none
CC1=Nc2ccccc2/C1=C/c1sc(=N)n(-c2nccs2)c1O	aSyn UTR inh 62.5, Mdm2-MdmX inh 99.3, CSC inhib 111.3 | Mdm2 MdmX conf 67.0 | Full FLuc ctr inactive
O=C(CSc1nc2ccccc2[nH]1)Nc1nc(-c2cccc(Br)c2)cs1	none
Clc1ccc(CN2CCN(c3ncccn3)CC2)cc1	none
Cc1ccccc1CS(=O)(=O)c1ncc(Cl)c(C(=O)Nc2ccc(F)cc2)n1	aSyn UTR inh 64, Mdm2-MdmX inh 100, CSC inhib 98 | Mdm2 MdmX conf 65 | Full FLuc ctr 52
OCCNCc1c(OCc2ccc(Cl)cc2)ccc2ccccc12	Mdm2-MdmX inh 53 | Mdm2 MdmX conf 41 | Full FLuc ctr 70
COC(=O)c1ccc(-c2ccc([C@H]3[C@H]4C=CC[C@@H](C)[C@@H]4C(=O)N3Cc3ccccc3)c(F)c2)cc1	none
